In all, about 360,000 compounds went through this assay and about 11,000 (3.1%) were called active. About 2% were inconclusive and are not listed. This is one part of a sample in which actives are shown more often than they occur. A number with no mark means an inactive call. No stated cut-off is given here; in the data, active means fluorescence intensity above about 16000; inconclusive means no clear call, values can overlap the other calls; inactive means below that.
Test: counter-screen for toxin protease inhibitors: compound fluorescence, primary screen, artefact control for toxin protease inhibitor project, biochemical, multiplex microsphere, HTS (AID 624483)
Conditions: compound autofluorescence counterscreen, microsphere flow cytometry; stronger effect = higher value
`O=c1onc(-c2c(F)cccc2F)n1-c1ccccc1Cl` gave a fluorescence intensity of 4210. In the case of `Cc1cnc(NC(=O)C2CCCC2)s1`, the fluorescence intensity is reported as 3280. For `Clc1ccc(Cl)c(Oc2ccc(Oc3nc(Cl)ccc3Cl)cc2)n1`, the fluorescence intensity was 16400 (active). `CC(c1ccccn1)N(C)C(=O)c1ccc2nc(Cc3cccc(Cl)c3)oc2c1` (centres undefined) showed a fluorescence intensity of 5500. `COc1cccc(C(NC(C)=O)c2nc(-c3cnc4ccccc4c3)cs2)c1` (centres undefined) showed a fluorescence intensity of 3770. Work on `OC[C@@H]1CN(Cc2cccs2)C[C@H](n2cnc3c(NC4CCCC4)ncnc32)O1` yielded a fluorescence intensity of 4050. With `O=C(CSc1nnc(-c2ccncc2)n1C1CCCCC1)Nc1ccccc1` the fluorescence intensity was 20700 (active). `COc1ccc2nc(-c3ccccn3)ccc2c1` gave a fluorescence intensity of 4000. Compound `Cc1ccc(NC(=O)C2(N3CCC3=O)CCCCC2)cc1` has a fluorescence intensity of 2510. Compound `CC1(C(=O)NS(=O)(=O)c2cccc(F)c2)CCN1C(=O)Cc1cc(F)ccc1F` (centres undefined) has a fluorescence intensity of 3880. `Cc1ccc(N2C(=O)CC(Nc3cccc4ccccc34)C2=O)cc1` (centres undefined) gave a fluorescence intensity of 3720. `COc1cc(CNc2ncnc3c2ncn3[C@H]2CN(Cc3cccs3)C[C@@H](CO)O2)cc(OC)c1OC` gave a fluorescence intensity of 2940. `CC1(C(=O)NS(=O)(=O)c2ccccc2Cl)CCN1C(=O)c1cccc(F)c1` (centres undefined) gave a fluorescence intensity of 2940. `NC(=O)Cc1ccc2sc(-c3ccccc3)nc2c1` showed a fluorescence intensity of 2610. For `NC(Cc1ccccc1)c1csc(Nc2cc(Oc3ccccc3)ncn2)n1` (centres undefined), the fluorescence intensity was 3760. With `COc1ccc(CCNC(=O)Nc2ccc3c(c2)c(=O)n(C)n3C)cc1OC` the fluorescence intensity was 3460. For `CC(=O)c1ccc(Nc2nc(C(N)c3ccccc3Cl)cs2)cc1` (centres undefined), the fluorescence intensity was 3780. `CC1CCN(c2ccc([N+](=O)[O-])c(SCCO)c2)CC1` gave a fluorescence intensity of 6270. In the case of `COc1cc(NS(=O)(=O)c2ccccc2)ccc1-n1nc(C)cc1C`, the fluorescence intensity is reported as 17700 (active). With `Cc1ccc(Cn2c(=N)c(S(=O)(=O)c3ccc(C)cc3)cc3c(=O)n4ccccc4nc32)cc1` the fluorescence intensity was 4390. With `CCc1nnc(NS(=O)(=O)c2ccc(NC(=S)NC(=O)c3cccs3)cc2)s1` the fluorescence intensity was 3630. `OC(c1ccccc1)c1nc(/C=C/c2ccc(C(F)(F)F)cc2)cs1` (centres undefined) showed a fluorescence intensity of 2820. `O=C(Nc1ccccc1C(=O)N1CCCCCC1)c1ccccc1Cl` showed a fluorescence intensity of 6360. Work on `O=C(NCc1ccc2c(c1)OCO2)c1ccc(Cl)s1` yielded a fluorescence intensity of 3620. With `COC(=O)c1cc(OC)c(OC)cc1NC(=O)C1CCCO1` (centres undefined) the fluorescence intensity was 18500 (active). `CC1Cc2[nH][nH]c(=O)c2C(C2CC2)O1` (centres undefined) gave a fluorescence intensity of 6380. For `O=C(c1ccc2c(c1)OCCO2)C1CCN(S(=O)(=O)c2cccc(F)c2)CC1`, the fluorescence intensity was 17000 (active). Compound `CCOc1ccc(S(=O)(=O)Nc2nccs2)cc1` has a fluorescence intensity of 4450. In the case of `CCOc1ccc(C)cc1S(=O)(=O)NC1CCCCCC1`, the fluorescence intensity is reported as 5960. In the case of `COC(=O)c1sccc1N/N=C(\C)c1ccc(F)c(Cl)c1`, the fluorescence intensity is reported as 22300 (active). Compound `COc1ccccc1-c1cc(NC(C)=O)c2ncc(-c3ccc(F)cc3)n2c1` has a fluorescence intensity of 3190. In the case of `CC(C)OC(=O)CN1C(=O)C(=O)c2ccccc21`, the fluorescence intensity is reported as 22400 (active). `CC(C)(C(=O)N1CCC1(C)C(=O)NS(=O)(=O)c1ccc(Br)cc1)c1ccccc1` (centres undefined) showed a fluorescence intensity of 3370. For `O=C(NCC12CC3CC(C1)CC(CNC(=O)N1CCCC1)(C3)C2)N1CCCC1`, the fluorescence intensity was 16800 (active). For `O=C(CCn1c(=S)[nH]c2ccccc2c1=O)NCCCN1CCCC1=O`, the fluorescence intensity was 22700 (active). For `CCN(CC)C(=O)c1sc2nc(-c3ccccc3)ccc2c1N`, the fluorescence intensity was 4300. With `COc1ccc(O)c(C=Nc2cc(C)on2)c1` the fluorescence intensity was 22400 (active). For `CCCNC(=O)C1(C)CCN1C(=O)Cc1ccc(-c2ccccc2)cc1` (centres undefined), the fluorescence intensity was 3250. In the case of `Cc1ccc(CN(CC(=O)NC2CCCCC2)C(=O)c2csnn2)cc1`, the fluorescence intensity is reported as 5650. With `O=c1[nH]c(CN2CCOCC2)nc2scc(-c3ccccc3)c12` the fluorescence intensity was 4340. Work on `O=C(COC(=O)Cc1ccccc1F)NNC(=O)c1ccc(Cl)cc1` yielded a fluorescence intensity of 5990. `O=S(=O)(NCc1ccccc1)c1ccc(S(=O)(=O)N2CCCC2)cc1` showed a fluorescence intensity of 4970. `CCCNC(=O)C1(C)CCN(C(=O)c2ccccc2OC(F)(F)F)C1` (centres undefined) showed a fluorescence intensity of 3700. `COC(=O)c1ccc(OC(=O)c2cnccn2)cc1` showed a fluorescence intensity of 4650. `CCn1c2ccccc2c2cc(NC(=O)COC(=O)c3cc(S(=O)(=O)N4CCCCC4)ccc3Cl)ccc21` showed a fluorescence intensity of 1830. With `COc1cc(/C=N\NC(=O)c2nonc2N)c(OC)cc1Br` the fluorescence intensity was 2500. `CN(C)C(=O)c1cccc(-c2cnc3c(NC=O)cc(-c4ccc(F)cc4)cn23)c1` gave a fluorescence intensity of 3680. Work on `O=C(O)c1ccc(COc2c(F)c(F)cc(F)c2F)o1` yielded a fluorescence intensity of 5310. Compound `CSc1ccc(CCNC(=O)CS(=O)(=O)Cc2nc(-c3ccccc3F)oc2C)cc1` has a fluorescence intensity of 5680. Work on `Cc1ccccc1C(OCCN(C)C)C1CCCCC1` (centres undefined) yielded a fluorescence intensity of 2370. In the case of `CCOc1ccc(NC(=O)N(CCC(C)C)C(C)c2ccco2)cc1` (centres undefined), the fluorescence intensity is reported as 2150. `CN(C)c1nc(N)nc(Cn2nnc(-c3ccc(C(F)(F)F)cc3)n2)n1` showed a fluorescence intensity of 5180. With `O=C(C1CCCO1)N(c1ccc(F)cc1)C1C=CS(=O)(=O)C1` (centres undefined) the fluorescence intensity was 3830. Work on `COCCNC(=S)Nc1cc(S(=O)(=O)N2CCOCC2)ccc1N1CCCCC1` yielded a fluorescence intensity of 3390. `COC(=O)c1ccc(NC(=O)c2cc3c(CO)cnc(C)c3oc2=Nc2cccc(C(N)=O)c2)cc1` gave a fluorescence intensity of 2910. `O=C(NCCc1ccccc1)c1cccc(NC(=O)c2ccccc2)c1` showed a fluorescence intensity of 3070. `CCC(C)C(CO)NC(=O)/C=C/[C@H]1O[C@@H](n2cnc3c(NC(=O)c4ccccc4)ncnc32)[C@H](O)[C@@H]1O` (some centres undefined) showed a fluorescence intensity of 4240. With `Cc1nnc2sc(-c3ccco3)nn12` the fluorescence intensity was 20800 (active). With `COc1ccc(OC)c(Cc2nnc(CCC(=O)NC3CCCC3)o2)c1` the fluorescence intensity was 2020. For `O=P(c1cccs1)(c1cccs1)c1cccs1`, the fluorescence intensity was 22500 (active). Compound `Cc1cc(NC(=O)CSCC(=O)NC(C)c2ccccc2)no1` (centres undefined) has a fluorescence intensity of 5020. With `CCCCOc1ccc(NC(=O)CSCC(=O)OCC)cc1` the fluorescence intensity was 21000 (active). With `OCCNCCCCOc1ccccc1F` the fluorescence intensity was 23000 (active). With `COc1ccc(CN2CCN(Cc3ccc(OC)c(OC)c3OC)CC2)cc1` the fluorescence intensity was 3740. Work on `CCOc1ccc(C(=O)Nc2cccc(SC)c2)cc1` yielded a fluorescence intensity of 2060. With `CN(C1CCS(=O)(=O)C1)S(=O)(=O)c1ccc2ccccc2c1` (centres undefined) the fluorescence intensity was 5860. `CCOc1ccc(NC(=S)N2CCCCCC2)cc1` showed a fluorescence intensity of 4120. With `Cn1c2ccccc2n2c(=O)c(=O)n(CC(=O)c3ccc(F)cc3)nc12` the fluorescence intensity was 8720. For `Cc1ccccc1C(=O)Nc1ccccc1NC(=O)c1ccccc1C`, the fluorescence intensity was 3760. For `CC(=O)C1=CCC(c2ccccc2)N(S(=O)(=O)c2ccc(C)cc2)C1` (centres undefined), the fluorescence intensity was 4360. `CC(C)CCNC(=O)CN(C(=O)Cn1nnc(-c2ccc(F)cc2)n1)C1CCCC1` showed a fluorescence intensity of 7590. `CC(C)C[C@H]1CNC(=O)C(=O)N1C[C@H]1CCCN1C[C@H](Cc1ccc(O)cc1)N1C[C@H](CC(C)C)N(CC2CCCCCC2)C(=O)C1=O` showed a fluorescence intensity of 4880. For `Cc1ccc(-c2ccnc3nc(Sc4ncc(C(F)(F)F)cc4Cl)nn23)cc1`, the fluorescence intensity was 23100 (active). Compound `COc1ccc(NC(=O)C2CCN(S(=O)(=O)c3ccc4[nH]c(=O)oc4c3)CC2)c(OC)c1` has a fluorescence intensity of 4520. For `COc1ccccc1C(=O)C(O)c1ccccc1OC` (centres undefined), the fluorescence intensity was 20300 (active). In the case of `O=C(Nc1ccc2sc3ccccc3c(=O)c2c1)c1ccccc1Cl`, the fluorescence intensity is reported as 2540. With `CC(=O)Nc1ccc(S(=O)(=O)NC2Cc3ccccc3C2)cc1` the fluorescence intensity was 4250. In the case of `Cc1ccc(S(=O)(=O)N2CCN(C(=O)CCC(=O)NC3CCCc4ccccc43)CC2)cc1` (centres undefined), the fluorescence intensity is reported as 7770. In the case of `Nc1nnc(SCn2nnc3ccccc3c2=O)s1`, the fluorescence intensity is reported as 4300. Compound `C=CCc1cccc2cc(C(=O)Nc3ccc(NC(C)=O)cc3)c(=O)oc12` has a fluorescence intensity of 4060. In the case of `O=C(c1ccc2c(c1)N(Cc1ccc(F)cc1)C(=O)CS2)N1CCOCC1`, the fluorescence intensity is reported as 23800 (active). Work on `COc1ccc(-c2cc(C(=O)N3CCN(Cc4ccc5c(c4)OCO5)CC3)on2)cc1OC` yielded a fluorescence intensity of 5740. Work on `O=C(COC(=O)CCc1nc2ccccc2c(=O)[nH]1)Nc1ccc(N2CCOCC2)cc1` yielded a fluorescence intensity of 4110. In the case of `O=C(O)CCSc1nnc(-c2ccccc2)n1-c1ccccc1`, the fluorescence intensity is reported as 22100 (active). `COc1ccc(-c2nc(SCC(=O)N3CCCC3)n[nH]2)cc1` gave a fluorescence intensity of 5340. Work on `CN1CCN(C(=O)N2c3ccccc3CCc3ccccc32)CC1` yielded a fluorescence intensity of 4530. Compound `CCOC(=O)c1ccc2c(c1)nc(C)n2CC` has a fluorescence intensity of 2830. `Brc1ccc(C2CC(c3ccccc3)=Nc3ccccc3N2)cc1` (centres undefined) showed a fluorescence intensity of 2950. `Nc1cccc(-c2cncc(N3CCN(Cc4ccccn4)CC3)n2)c1` gave a fluorescence intensity of 3020. For `Cc1ccc(NS(=O)(=O)c2ccc(C(C)(C)C)cc2)cn1`, the fluorescence intensity was 3470. For `c1ccc(Cc2c(-c3ccco3)nc3c4ccccc4ccn23)cc1`, the fluorescence intensity was 4810. In the case of `CCOC(=O)C1=C(c2ccccc2)NC(=O)NC1c1cc(OC)c(OC)cc1OC` (centres undefined), the fluorescence intensity is reported as 2970. `COC(=O)c1ccc(CN2C(=O)C(Cc3ccccc3)ON=C2c2ncccc2C)o1` (centres undefined) gave a fluorescence intensity of 4970. `Cc1noc(C)c1C(=O)NCC1COc2ccccc2O1` (centres undefined) gave a fluorescence intensity of 6410.

From PubChem BioAssay AID624483 (NMMLSC, 2012)
